# Six1-Eya2 blk: inhibitors of human Six1/Eya2 interaction; actives 0.56% (n = 360,000); activity change, % (concentration not given with the values); AlphaScreen GST-Six1/His-Eya2 binding, biochemical; active compounds read low; AID 651725; Q15475+O00167; in the data active means activity change below about -65%; inconclusive means mostly about -30% to -63%; further: on the % scale 0 is the no-effect control and ±100 the full control effect
# Target sequence (O00167 whole entry, looked up): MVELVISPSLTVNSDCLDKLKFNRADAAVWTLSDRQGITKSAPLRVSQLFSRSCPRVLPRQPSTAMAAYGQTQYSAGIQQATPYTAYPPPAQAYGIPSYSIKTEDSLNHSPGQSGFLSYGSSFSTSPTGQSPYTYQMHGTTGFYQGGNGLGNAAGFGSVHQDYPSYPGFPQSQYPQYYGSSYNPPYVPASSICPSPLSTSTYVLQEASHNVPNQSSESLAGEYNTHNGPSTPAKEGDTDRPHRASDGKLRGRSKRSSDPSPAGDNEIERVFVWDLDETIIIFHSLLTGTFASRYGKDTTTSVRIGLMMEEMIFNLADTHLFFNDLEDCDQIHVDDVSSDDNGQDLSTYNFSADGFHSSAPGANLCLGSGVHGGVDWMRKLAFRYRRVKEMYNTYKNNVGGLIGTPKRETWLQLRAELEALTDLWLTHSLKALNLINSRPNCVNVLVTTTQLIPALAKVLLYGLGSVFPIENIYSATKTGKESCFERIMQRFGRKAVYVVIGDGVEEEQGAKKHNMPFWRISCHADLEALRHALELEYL
# Target sequence (Q15475 whole entry, looked up): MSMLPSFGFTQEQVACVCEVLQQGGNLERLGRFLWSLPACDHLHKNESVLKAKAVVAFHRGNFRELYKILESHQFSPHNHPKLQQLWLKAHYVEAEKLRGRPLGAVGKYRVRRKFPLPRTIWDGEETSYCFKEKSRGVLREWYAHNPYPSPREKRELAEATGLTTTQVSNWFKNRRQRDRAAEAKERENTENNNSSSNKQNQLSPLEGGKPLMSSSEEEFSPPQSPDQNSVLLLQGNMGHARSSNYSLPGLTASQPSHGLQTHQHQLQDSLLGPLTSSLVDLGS
#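 Compounds are tested against tagged Six1 and Eya2 proteins bridged by glutathione donor and nickel acceptor beads; after a one-hour incubation at 37 °C without light, AlphaScreen emission is recorded.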
# RORgamma inh: inhibitors of mouse ROR gamma transcriptional activity; P51450; AID 2551; actives 5.4% (n = 310,000); Potency, µM (series often up to 53.6 µM), without a hit: at the top dose activity change, negative = inhibition, actives largely listed as inhibitors; Drosophila S2 Gal4-RORgamma UAS-luciferase reporter, 20 h; further: potency means the concentration at half of the fitted maximal effect; on the % scale 0 is the no-effect control and ±100 the full control effect; nearly all actives have a fitted effect of over 60% in size
#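 Compounds are pin-transferred onto Drosophila Schneider cells expressing a copper-inducible Gal4–ROR gamma transactivation domain fusion. After 1 hr, copper sulfate is added to 700 uM final; luciferase is read 20 hr later.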
# Gal4-VP16 FLuc: Gal4-VP16 reporter inhibition counter-screen | AID 2546 | actives 3.5% (n = 310,000) | Drosophila S2 Gal4-VP16 UAS-luciferase, luminescence, 20 h | Potency, µM (titrated, usually from 53.6 µM), for the others: at the top dose activity, negative = inhibition, most hits filed as inhibitors;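 further: Gal4-VP16 expression switched on by copper sulfate through the metallothionein promoter; potency means the concentration at half of the fitted maximal effect; on the % scale 0 is the no-effect control and ±100 the full control effect; nearly all actives have a fitted effect of over 50% in size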
# CtBP-E1A inh: CtBP/E1A binding inhibition | AlphaScreen GST-E1A/His-CtBP binding, 1536-well; active compounds read low | activity change, % (concentration not given with the values) | actives 0.49% (n = 340,000); in the data active means activity change below about -65%; inconclusive means mostly about -30% to -63%; further: on the % scale 0 is the no-effect control and ±100 the full control effect
#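 AlphaScreen with 125 nM GST-E1A and 125 nM His-CtBP (5X stocks) in Tris pH 8.0, 300 mM NaCl, BSA, Tween 20, TCEP. Compounds preincubated 2 h at 37 deg C, then glutathione donor/nickel acceptor beads added for 1 h at 37 deg C in dark.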
# p53 reactivation: restores transcriptional activity of mutant p53; actives 0.063% (n = 320,000); Potency, µM (series often up to 92.2 µM), for inactives: at the top dose activity change, positive = activation, usual class: activators; H1299 p53-A138V BP100-luciferase reporter, luminescence, 24 h; further: potency means the concentration at half of the fitted maximal effect; % of control where 0% means no effect; nearly all actives have a fitted effect of over 45% in size
#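 H1299 (p53-null), stable ts p53-A138V + BP100-Luc; 1000 cells/well, Opti-MEM/10% FBS; cpd 4 pt, 1:5; 24 h, 37 deg C, 5% CO2; detection reagent 10 min RT; luminescence.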
# Numbers without * were called inactive; ? = inconclusive; . = not tested or not shown; [ ] = another dose, or the depositor's remark. In the library only some 5.4% were active in any assay of this set; here they are far more common. Unless noted, the call rests on the fitted dose curve; in most records, active means well fitted curve in the direction sought with a large enough effect; inconclusive means small, poorly fitted or top-dose-only effect, or another doubt; inactive means no such curve, though single readings can be large; an effect the other way counts as inactive or inconclusive.
SMILES,Six1-Eya2 blk,RORgamma inh,Gal4-VP16 FLuc,CtBP-E1A inh,p53 reactivation
CCOC(=O)C1(Cc2ccccc2)CCN(Cc2nccn2CC)CC1,-22.9,7.94µM*,?,-22.7,-0.2%
CC(C)c1c(O)ccc2c1CCC1C(C)(C)CCC[C@@]21C (some centres not stated),.,?,10µM*,.,.
COc1ccc(NC(=S)Nc2ccc(C)c(Cl)c2)cc1OC,-11.6,?,?,8.0,28.2%
Cc1cc2ncn(CCOc3ccccc3)c2cc1C,-4.5,12.6µM*,-29.6%,1.3,23.3%
CC(C)C(NC(=O)C(NC(=O)C1OC2OC(C)(C)OC2C2OC(C)(C)OC12)C(C)C)C(=O)O (configuration not stated),-2.9,9.7%,2.4%,-2.0,1.8%
CS(=O)(=O)c1ccc(Sc2nc3ccccc3[nH]2)c([N+](=O)[O-])c1,-11.1,?,?,-11.2,-19.5%
c1ccc(CCNc2nc(-c3ccccn3)nc3ccccc23)cc1,?,0.251µM*,4.47µM*,?,?
CC[C@@H]1OC(=O)[C@@H](C)[C@H](O[C@H]2C[C@@](C)(OC)[C@@H](O)[C@H](C)O2)C(C)[C@H](O[C@H]2O[C@@H](C)C[C@@H](N(C)C)[C@@H]2O)[C@@](C)(O)C[C@H](C)C(=O)[C@@H](C)[C@H](O)[C@@]1(C)O (some centres not stated),.,13.7%,4.0%,.,.
CCC(=O)Nc1cccc(NC(=S)NC(=O)c2ccc(Cl)cc2Cl)c1,3.3,?,?,5.6,?
CCNC(=S)N/N=C(\C)c1cccc(C(F)(F)F)c1,-10.8,1.26µM*,4.47µM*,-27.6,6.0%
CCOC(=O)C1=C(C)OC(=CC=Cc2ccccc2)C1=O,-18.2,.,.,1.6,.
COC(=O)C1=C(C)N(c2ccccc2)C(=S)NC1c1ccccc1C(F)(F)F (configuration not stated),-23.9,3.16µM*,?,.,-4.4%
Oc1ccccc1N=Nc1nc(-c2ccccc2)c(-c2ccccc2)[nH]1,-66.6*,3.98µM*,3.98µM*,?,15.6%
COC(=O)CSc1nc2sc3c(c2c(=O)[nH]1)CCC3,3.3,16.1%,-11.5%,5.2,3.6%
O=C(O)c1ccc(S(=O)(=O)/N=C2\C=C(Nc3ccccc3F)C(=O)c3ccccc32)cc1,?,?,?,-75.7*,-18.4%
CCn1c(COc2ccccc2C)nnc1SCC(=O)N1CCN(c2ccccc2)CC1,-7.4,41.1%,-13.3%,-1.7,-3.6%
Oc1c(Cl)cc(Cl)cc1CNc1ccccn1,-72.4*,?,-1.4%,?,11.8%
CC(c1ccccc1)n1c(-c2ccc(Cl)cc2)n[nH]c1=S (configuration not stated),-3.7,5.62µM*,6.31µM*,1.8,-5.2%
CN(CC(=O)NCC(=O)Nc1ccc(F)cc1)C1CCS(=O)(=O)C1 (configuration not stated),6.9,.,.,.,-2.9%
CC(=O)C1(C)CC2=C(CCCC2(C)C)CC1C (configuration not stated),.,29.4%,7.5%,.,.
COc1cc(/C=N/NC(=S)NCC2CCCO2)cc(OC)c1OC (configuration not stated),6.9,4.47µM*,15.8µM*,-2.9,-6.6%
CC(/C=N/NC(=O)c1cc(-c2ccncc2)nc2ccccc12)=C\c1ccco1,?,-0.2%,29.0%,?,10.3%
CCn1c(C)nc2cc(C(=O)N3N=C(CCOC)CC3(O)C(F)(F)F)ccc21 (configuration not stated),-1.0,?,35.5µM*,2.0,2.9%
Cc1c(NC(=S)/C=C2\N(C)c3ccccc3C2(C)C)c(=O)n(-c2ccccc2)n1C,-17.6,13.2%,?,-15.2,-7.4%
Clc1ccccc1-c1ccc(/C=N/Nc2nncc(-c3ccccc3)n2)o1,-7.5,1.41µM*,10µM*,.,-1.8%
SMILES,Six1-Eya2 blk,RORgamma inh,Gal4-VP16 FLuc,CtBP-E1A inh,p53 reactivation
CN(C)N=Nc1ccc(-c2cn(Cc3ccccc3)cn2)cc1,-17.7,-2.3%,-11.5%,-21.5,24.0%
NC(=S)N/N=C1\CCOc2ccc(Cl)cc21,8.1,3.16µM*,8.91µM*,.,1.1%
CCOC(=O)Cc1csc(NC(=S)NC(=O)c2ccc(F)cc2)n1,-5.5,11.2µM*,?,11.8,-21.6%
COc1ccc(C(C)NS(=O)(=O)Cc2ccccc2)cc1 (configuration not stated),-10.2,0.3%,20.7%,-2.0,-19.5%
COCCn1c(=S)[nH]c2cc(C(=O)N(CCO)Cc3ccccc3)ccc2c1=O,-0.5,11.2µM*,?,3.7,-3.4%
Cc1cc(Cl)c(OCCCn2cncn2)c(Br)c1,2.1,17.1%,0.7%,4.9,-16.3%
CC1=C(SCCC#N)S/C(=C2\SC(C)=C(SCCC#N)S2)S1,-78.0*,?,?,-4.6,13.5%
O=C(CCC(=O)OCC(=O)c1ccc(Cl)cc1Cl)Nc1cccc2cccnc12,4.4,20.2%,-17.3%,3.3,-10.8%
Cc1cccc(NC(=S)NC2CC3C=CC2C3)c1 (configuration not stated),-1.1,5.01µM*,11.2µM*,-19.3,5.0%
CSc1nsc(SCC(=O)NCc2ccc(C)cc2)n1,-27.7,-2.5%,-6.5%,-0.9,.
O=C(CNc1cccc(Cl)c1)NNC(=S)NCc1ccccc1,-4.0,14.1µM*,-12.5%,1.9,-1.2%
CCCC(=O)NC(=S)Nc1ccc(N2CCOCC2)c(Cl)c1,0.2,12.6µM*,?,.,9.1%
C=CCn1c(SCC(=O)Nc2ccccc2C)nc2sc(C)c(C)c2c1=O,-4.6,35.5µM*,20µM*,4.1,-5.9%
CCOC(=O)Cc1csc(N/N=C/c2ccc(C(F)(F)F)cc2)n1,0.9,0.708µM*,?,7.6,-0.4%
S=C(NCCc1ccccc1)Nc1ccccn1,4.8,1.12µM*,3.16µM*,1.6,?
Cc1ccc(-c2ccc(/C=N/NC(=O)CN3CCCC3)o2)cc1Cl,-7.8,11.2µM*,-18.8%,-9.1,-1.0%
N#CCc1ccccc1[N+](=O)[O-],.,4.5%,-0.4%,.,.
COc1ccc(CNC[C@H]2O[C@@H](n3ccc(=O)[nH]c3=O)[C@H](O)[C@@H]2O)cc1,3.5,.,.,12.7,.
COc1cc2c(cc1OC)C(=Cc1ccc(N(C)C)cc1)C=C2,-70.9*,.,.,-77.7*,.
CC(C(=O)N1CCCCC1)n1sc2ccccc2c1=O (configuration not stated),7.7,-23.9%,7.6%,-0.7,11.2µM*
COc1ccc(OC)c2[nH]c(=O)c(CCNC(=S)NC(C)(C)C)cc12,-3.2,4.47µM*,11.2µM*,.,-4.7%
CC(=O)N/N=C/c1cc(C(C)C)cc(/C=N/NC(C)=O)c1O,-74.5*,-1.5%,-5.7%,-83.8*,0.3%
CC(=O)N(C)c1nc(N)n(-c2ccccc2)n1,-2.8,-17.1%,-7.9%,.,10.9%
O=C(NC(=S)Nc1ccc(Cl)cc1)c1ccccc1,13.0,20µM*,?,4.9,13.6%
C/C(=N\NC(=S)Nc1ccc(C)cc1)c1cccc(N)c1,-8.8,2.82µM*,12.6µM*,-11.2,?

# High-throughput results deposited in PubChem by National Center for Advancing Translational Sciences (NCATS).
